Source: PubChem BioAssay (National Center for Advancing Translational Sciences (NCATS))
D2 PAM-1: positive allosteric modulators of human D2 dopamine receptor. P14416. HEK293 T-REx D2, calcium flux, EC20 dopamine potentiation. potentiation, % at 10 µM. 340,000 tested, 0.34% active. AID 485347;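 active = potentiation over 3 SD above the plate norm, cut at about 30% in these data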; note: 0% is about no effect
Target sequence (P14416 whole entry, looked up): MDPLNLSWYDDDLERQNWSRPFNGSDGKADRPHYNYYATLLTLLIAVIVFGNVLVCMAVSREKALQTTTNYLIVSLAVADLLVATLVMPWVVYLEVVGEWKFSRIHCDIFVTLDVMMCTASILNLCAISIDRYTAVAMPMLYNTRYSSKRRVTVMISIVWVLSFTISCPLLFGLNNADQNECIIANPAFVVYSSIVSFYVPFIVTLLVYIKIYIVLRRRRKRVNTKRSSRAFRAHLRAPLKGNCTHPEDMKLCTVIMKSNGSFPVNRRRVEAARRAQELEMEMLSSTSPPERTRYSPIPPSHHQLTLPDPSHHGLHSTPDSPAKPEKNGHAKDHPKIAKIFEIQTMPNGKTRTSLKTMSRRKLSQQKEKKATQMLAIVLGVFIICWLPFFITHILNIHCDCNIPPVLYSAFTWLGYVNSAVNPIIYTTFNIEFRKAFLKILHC
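Potentiation of an EC20 dopamine calcium response is measured in a force-coupled, tetracycline-inducible Hek293 Trex D2 line. Compound-only kinetic reads over 180 s flag agonists before dopamine addition.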
D2 ag-1: human D2 receptor agonism in beta-arrestin assay; AID 624465; activation, % (concentration not given with the values); P14416; 360,000 tested, 0.084% active; DiscoveRx PathHunter D2 beta-arrestin, luminescence, 90 min; 100% = 57 uM dopamine signal; in the data active = activation above about 40%
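Agonist mode: compounds alone added to overnight-plated D2 PathHunter cells for 90 min at 37 C, with 57 uM final dopamine (EC100) defining full response. Beta-arrestin recruitment detected by chemiluminescent reagent, read after 1 h at ambient temperature.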
D2 ag-2: activates the human D2 dopamine receptor | 340,000 tested, 0.53% active | HEK293 T-REx D2 cells, calcium flux agonist mode | activation, % at 2 µM | P14416;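 active = activation over 3 SD above normal in the single-dose calcium agonist read, cut at about 30% in these data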; note: 0% is about no effect
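Agonism scored from kinetic calcium signal (1 read/sec, 180 s) following compound pin transfer, after a 10 s baseline. Cells: HEK293 Trex line expressing inducible D2 receptor coupled to calcium, dye-loaded after overnight culture at 30 C.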
D2 PAM-2: human D2 receptor positive allosteric modulation. P14416. DiscoveRx D2 beta-arrestin cells, luminescence, 90 min; 100% = 57 uM dopamine signal. potentiation, % (concentration not given with the values). 360,000 tested, 0.23% active; in the data active = potentiation above about 50%
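PathHunter beta-arrestin assay in DiscoveRx D2 cells. Compounds were added with an EC20 of dopamine (50 nM final) for 90 min at 37 deg C. Luminescence was read 1 h after detection reagent, with 57 uM dopamine as the EC100 control.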
D2 antag: antagonizes the human D2 dopamine receptor. P14416. HEK293 TREx D2 cells, calcium flux, dopamine EC80. inhibition, % at 10 µM. 340,000 tested, 2% active. AID 485344; in the data active = inhibition above about 30%; inactive = below that, where a call was filed; note: 0% is about no effect
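Compounds are added to dye-loaded, induced HEK293 T-REx cells coupled to calcium release via D2; after a 3 min kinetic read an EC80 dopamine stimulus is given and fluorescence is recorded for 3 more min.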
Active calls of the source: *; . = no result shown. In the library only some 2.4% were active in any assay of this set; here they are far more common.

SMILES	D2 PAM-1	D2 ag-1	D2 ag-2	D2 PAM-2	D2 antag
O=C(NCCSCc1ccco1)Nc1cc(Cl)cc(Cl)c1	-12.9	-1.4	1.9	-16.6	30.3*
O=C(c1ccco1)N1CCCN(C(=O)c2ccco2)CC1	4.0	-0.1	0.5	-2.0	12.9
COc1ccc(NC(=O)CSc2ccccn2)c([N+](=O)[O-])c1	-2.7	6.6	-0.3	-4.6	31.3*
CCCOc1cccc(C(=O)N(Cc2ccc(C)o2)C2CCS(=O)(=O)C2)c1 (configuration not stated)	-8.8	.	-0.2	.	.
O=C(c1cc(-c2ccccc2)on1)N1CCN(c2ccccc2)CC1	3.7	5.0	-0.4	-7.2	4.3
COc1ccccc1C(=O)Nc1cccc(C(=O)OCc2cc(=O)n3c4c(sc3n2)CCCC4)c1	0.5	.	-0.2	.	.
O=C(CN(C1CCCCC1)S(=O)(=O)c1ccccc1)NCc1ccco1	46.5*	-0.8	0.2	0.7	4.6
C=CCN1C(=O)/C(=C/c2ccc(O)c(OC)c2)S/C1=N/c1nccs1	2.6	9.7	44.9*	3.9	-10.4
Cc1cc(=O)n2nc(N3CCCC(C(=O)NCc4ccco4)C3)sc2n1 (configuration not stated)	-6.6	1.0	0.6	-6.3	36.3*
CC1(C)CC(=O)C2=C(C1)N(c1ccccc1)C(=O)C2(O)C(F)(F)F (configuration not stated)	0.7	-9.6	-0.4	-4.6	35.6*
Cc1ccc(C)c(-c2nc3cc(N)ccc3o2)c1	32.8*	-6.0	0.7	-17.2	-7.2
CC1(C(=O)NS(=O)(=O)Cc2ccccc2C(F)(F)F)CCN1C(=O)c1cccc(F)c1 (configuration not stated)	.	-4.4	.	-0.7	.
CC(C)OCCCn1c(=S)[nH]c2ccc(N3CCOCC3)cc2c1=O	-4.9	0.2	-2.3	-7.2	-13.0
CCCNC(=O)CSc1nc2ccc(OCC)cc2s1	13.0	-3.1	0.8	-1.1	35.2*
COc1ccc(CN2CCN(Cc3ccc(C)cc3)C(CCO)C2)cc1OC (configuration not stated)	11.8	-1.4	0.2	-22.1	13.5
NC(=O)c1cc2ccccc2o/c1=N/NC(=O)c1cccc(Cl)c1	4.8	-3.5	-0.6	1.7	49.0*
CC(CCc1ccccc1)NC(=O)C(=O)Nc1ccccc1 (configuration not stated)	5.6	-0.4	-0.2	-11.9	72.3*
CC(C)(O)C#Cc1ccc(CNC[C@H]2O[C@@H](n3cnc4c(N)ncnc43)[C@H](O)[C@@H]2O)s1	.	-1.6	.	-4.8	.
CNCCCC1c2ccccc2C=Cc2ccccc21	-26.3	2.1	2.8	-27.4	74.8*
COc1ccc(Br)cc1CN1CCCC(C(=O)N2CCCCCC2)C1 (configuration not stated)	-5.8	-4.4	0.7	-34.6	32.4*
CNCCCN1c2ccccc2CCc2ccccc21	-22.7	-0.8	1.7	-28.0	39.1*
COc1ccc2c(c1)C=C(CN1CCN(Cc3ccccc3C)C(CCO)C1)CO2 (configuration not stated)	-20.5	3.9	-1.2	-24.9	57.8*
CCC(=O)Oc1ccc(C(=O)Nc2c[nH]c(=O)[nH]c2=O)cc1	-1.8	-2.1	1.7	8.4	34.6*
COCCCNC(=O)c1ccc(-c2nc(CS(=O)(=O)c3ccc(C)cc3)c(C)o2)cc1	-2.9	.	1.3	.	.
CC(C)CNC(=S)NC1CC2CCC(C1)N2Cc1ccccc1 (configuration not stated)	-15.9	-0.7	0.5	-22.7	89.9*
SMILES	D2 PAM-1	D2 ag-1	D2 ag-2	D2 PAM-2	D2 antag
O=C(N1CCOCC1)n1nnc2ccccc21	1.0	-0.6	-1.9	-1.6	2.2
COc1ccc(-c2csc(C(C#N)=C(O)CSc3nccn3C)n2)cc1OC	.	-0.7	.	-5.2	.
COc1ccc(/C=N/NC(=O)c2nn(-c3ccccc3)c(=O)c3c(N)scc23)cc1	-3.1	6.7	-0.1	23.5	-2.3
O=C(NNc1nc2ccc(Cl)cc2s1)c1cc(-c2cccs2)nc2ccccc12	0.4	4.7	-0.1	5.3	0.5
COc1cccc(/C=C/C(=O)OCC(=O)c2ccc3c(c2)NC(=O)CO3)c1	17.1	-0.1	-0.2	-4.7	42.1*
CCOC(=O)c1cnn(Cc2cccc(Cl)c2)c1C	2.9	-2.4	-2.2	-11.3	55.8*
CCc1nc2ccc(C(=O)NCCN3CCNC3=O)cn2c1N(C)CCC(C)C	.	-4.3	.	-9.6	.
Nc1nnc(SCC(=O)NNC(=O)c2ccccc2)s1	-7.2	-4.8	-0.1	-8.8	37.2*
